High-throughput results from PubChem BioAssay.
IDE exosite FP = insulin-degrading enzyme (human) exo-site inhibition | P14735 | purified IDE, FL-6b probe fluorescence polarization; active compounds read low | z-score at 20 µM | 17,000 tested, 6.3% active | AID 1259349;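 active = z-score of -3 or lower, meaning strong loss of probe binding signal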;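 note: His-tagged human IDE residues 42-1019 made in E. coli with 30 nM FL-6b probe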
Target sequence (P14735 42-1019 limits assumed): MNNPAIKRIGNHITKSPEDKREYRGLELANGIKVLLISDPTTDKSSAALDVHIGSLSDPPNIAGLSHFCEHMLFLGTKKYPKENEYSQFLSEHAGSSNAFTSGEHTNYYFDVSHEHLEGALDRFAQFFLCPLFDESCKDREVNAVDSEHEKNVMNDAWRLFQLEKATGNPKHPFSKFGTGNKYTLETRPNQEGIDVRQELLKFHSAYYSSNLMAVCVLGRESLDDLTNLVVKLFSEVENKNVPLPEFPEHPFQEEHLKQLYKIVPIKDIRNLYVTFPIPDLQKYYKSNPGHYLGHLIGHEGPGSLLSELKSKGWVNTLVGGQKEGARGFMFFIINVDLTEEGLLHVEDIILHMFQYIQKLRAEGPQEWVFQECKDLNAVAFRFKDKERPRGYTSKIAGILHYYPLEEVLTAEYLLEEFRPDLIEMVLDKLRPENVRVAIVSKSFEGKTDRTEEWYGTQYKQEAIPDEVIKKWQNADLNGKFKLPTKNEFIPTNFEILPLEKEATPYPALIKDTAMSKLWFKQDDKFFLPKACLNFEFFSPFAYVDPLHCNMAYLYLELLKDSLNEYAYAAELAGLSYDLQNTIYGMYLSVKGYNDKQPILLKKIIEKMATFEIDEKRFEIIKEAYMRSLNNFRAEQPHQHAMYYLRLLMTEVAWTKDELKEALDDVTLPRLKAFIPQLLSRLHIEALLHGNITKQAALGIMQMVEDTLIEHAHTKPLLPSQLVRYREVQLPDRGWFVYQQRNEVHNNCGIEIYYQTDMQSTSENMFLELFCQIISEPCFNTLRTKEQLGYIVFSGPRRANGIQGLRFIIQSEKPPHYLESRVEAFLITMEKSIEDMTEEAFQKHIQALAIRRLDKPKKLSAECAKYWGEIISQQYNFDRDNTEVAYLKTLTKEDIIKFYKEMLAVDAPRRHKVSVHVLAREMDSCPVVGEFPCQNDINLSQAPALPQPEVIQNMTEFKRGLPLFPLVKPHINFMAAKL
Active calls of the source: *; ! = not confirmed by another sample. The sample as a whole holds a higher share of hits than the screen did.

SMILES	IDE exosite FP
O=C(C[C@@H]1CC[C@H](NC(=O)CN2CCOCC2)[C@H](CO)O1)NC1CCC1	-0.121
COc1ccccc1-c1ccc([C@H]2[C@@H](CO)N[C@@H]2CNC(=O)C2CCCC2)cc1	-10.9*
O=C(C[C@@H]1CC[C@@H]2[C@H](COC[C@@H](O)CN2C(=O)Nc2ccccc2)O1)NCc1ccccc1F	-0.307
O=C(Nc1ccc(F)cc1)N1CC(=O)N2[C@H](CO)[C@@H](c3ccc(C#CC4CC4)cc3)[C@@H]2C1	2.86
COc1ccc(-c2ccc([C@H]3[C@H](CO)N4C(=O)CN(C(=O)C5CC5)C[C@@H]34)cc2)cc1	-0.253
COc1ccccc1C#Cc1ccc([C@@H]2[C@@H](C#N)N(C(=O)C3CCCCC3)[C@H]2CO)cc1	-7.99*
N#C[C@@H]1[C@@H](c2ccc(-c3ccncc3)cc2)[C@@H](CO)N1C(=O)C1CCCC1	1.29
CCCNC(=O)NC[C@H]1[C@@H](c2ccc(C3=CCCCC3)cc2)[C@H](CO)N1C(C)=O	-0.564
C[C@@H]1CCCCO[C@@H](CN(C)Cc2ccc3c(c2)OCO3)[C@@H](C)CN([C@H](C)CO)C(=O)c2cc(NS(=O)(=O)c3cn(C)cn3)ccc2O1	2
O=C(c1ccncc1)N1CC(=O)N2[C@@H](CO)[C@H](c3ccc(/C=C/c4ccccc4)cc3)[C@@H]2C1	-15.9*
COc1cccc(-c2ccc([C@H]3[C@@H](CO)N(C(=O)c4ccccn4)[C@H]3C#N)cc2)c1	-5.94*
COc1cccc(-c2ccc([C@@H]3[C@@H](CO)N4C(=O)CN(C(=O)NC(C)C)C[C@H]34)cc2)c1	-3.45*
COc1ccccc1CNC(=O)C[C@@H]1CC[C@H]2[C@@H](COC[C@@H](O)CN2Cc2ccc3c(c2)OCO3)O1	-1.01
Cc1cccc(-c2ccc(C3[C@@H]4CN(C(=O)Nc5ccccc5)C[C@H]3N4)cc2)c1 (some centres not stated)	-4.3*
O=C(c1ccc(F)cc1)N1CCCCN2[C@@H](CO)[C@H](c3ccc(/C=C/c4ccccc4)cc3)[C@@H]2C1	-3.44*
O=C(Nc1ccccc1F)N1CCCCN2[C@@H](CO)[C@@H](c3ccc(C#Cc4cccnc4)cc3)[C@@H]2C1	-0.0435
O=C(CC1CC1)N1CC2(C1)[C@@H](c1ccccc1)[C@@H](CO)N2Cc1ccccn1	0.787
COCC#Cc1ccc([C@@H]2[C@@H](CO)N3CCCCN(Cc4cncnc4)C[C@@H]23)cc1	-1.46
COc1ccc(C(=O)Nc2ccc3c(c2)C(=O)N(C)[C@H]2CC[C@H](CC(=O)NCC4CC4)O[C@@H]2CO3)cc1	-0.443
COc1cccc(S(=O)(=O)N2C[C@@H](O)COC[C@H]3O[C@@H](CC(=O)NCCCN4CCOCC4)CC[C@@H]32)c1	0.409
Cc1cccc(-c2ccc([C@H]3[C@@H](CO)N4CCCCN(CCC(F)(F)F)C[C@@H]34)cc2)c1	0.47
N#C[C@@H]1N[C@H](CO)[C@@H]1c1ccc(-c2ccccc2F)cc1	4.65
Cn1cnc(S(=O)(=O)N2CCCCN3[C@H](CO)[C@@H](c4ccc(-c5cccc(F)c5)cc4)[C@H]3C2)c1	0.0352
COc1cccc(S(=O)(=O)N2CCCCN3[C@H](C2)[C@H](c2ccc(C#CCC(C)C)cc2)[C@@H]3CO)c1	-1.42
N#C[C@H]1[C@@H](c2ccccc2-c2ccccc2)[C@H](CO)N1C(=O)Cc1cccnc1	2.77
SMILES	IDE exosite FP
COc1ccccc1-c1ccc([C@@H]2[C@H](C#N)N[C@@H]2CO)cc1	-9.3*
C[C@@H](NC(=O)C[C@H]1CC[C@@H]2[C@H](COC[C@H](O)CN2C(=O)Nc2cccc(Cl)c2)O1)c1ccccc1	0.972
COc1ccccc1-c1ccc([C@@H]2[C@@H](CO)N3CCCCN(C(=O)c4cccnc4)C[C@H]23)cc1	0.0789
CCCC#Cc1ccc([C@H]2[C@H](CO)N3CCCCN(S(=O)(=O)Cc4ccccc4)C[C@@H]23)cc1	0.556
O=C(c1cnccn1)N1CC(=O)N2[C@H](CO)[C@H](c3ccc(-c4ccc(F)cc4)cc3)[C@@H]2C1	3.5
COc1ccc(C(=O)Nc2ccc3c(c2)C(=O)N(C)[C@H]2CC[C@@H](CC(=O)NCC4CC4)O[C@@H]2CO3)cc1	0.564
CCCC(=O)Nc1ccc2c(c1)C(=O)N(C)[C@@H]1CC[C@@H](CC(=O)NCc3cccc(F)c3)O[C@@H]1CO2	-0.591
CCC(=O)NC[C@@H]1[C@@H](c2ccc(C3=CCCC3)cc2)[C@@H](CO)N1C(C)=O	1.94
COc1ccccc1C#Cc1ccc([C@H]2[C@@H](C#N)N(C(=O)C3CCCCC3)[C@H]2CO)cc1	-1.64
O=C(C1CCOCC1)N1CC2(C1)[C@@H](c1ccccc1)[C@H](CO)N2Cc1ccccc1F	0.817
COc1ccc(-c2ccc3n(c2=O)C[C@H]2[C@H](CO)[C@@H](C(=O)N4CCOCC4)N[C@@H]32)cc1	0.896
COc1ccc(-c2ccc([C@@H]3[C@@H](CO)N(C(=O)NC(C)C)[C@H]3C#N)cc2)cc1	0.163
COc1ccc(-c2ccc([C@H]3[C@@H](CO)N4C(=O)CN(C(=O)NC(C)C)C[C@@H]34)cc2)cc1	1.25
COc1ccc(-c2ccc(C3[C@@H]4CN(C(=O)c5cnccn5)C[C@H]3N4)cc2)cc1 (some centres not stated)	0.244
CCC(=O)N1CCCCN2[C@@H](CO)[C@@H](c3ccc(C#CCOC)cc3)[C@@H]2C1	2.54
COc1ccc(C#Cc2ccc([C@H]3[C@@H](CO)N4C(=O)CN(C(=O)NC(C)C)C[C@H]34)cc2)cc1	1.43
O=C(c1cnccn1)N1C[C@@H]2N[C@H](C1)C2c1ccc(/C=C/c2ccccc2)cc1 (some centres not stated)	-4.23*!
COc1ccccc1NC(=O)N1CCCCN2[C@H](C1)[C@H](c1ccc(-c3cccc(C)c3)cc1)[C@@H]2CO	2.24
C[C@H](CO)N1C[C@H](C)[C@H](CN(C)Cc2ccc(-c3ccccc3)cc2)Oc2c(NS(C)(=O)=O)cccc2C1=O	0.33
C/C=C/c1ccc([C@H]2[C@@H](CO)N3CCCCN(C(=O)NC4CCCC4)C[C@H]23)cc1	1.28
CCS(=O)(=O)N1CC(=O)N2[C@H](CO)[C@@H](c3ccc(-c4cccc(F)c4)cc3)[C@H]2C1	0.168
CCCC#Cc1ccc([C@@H]2[C@H](CO)N3C(=O)CN(C(=O)Nc4ccc(F)cc4)C[C@@H]23)cc1	3.36
COc1ccc(C[C@@H]2CCc3cnnn3COC[C@H](CC(C)C)NC2=O)cc1	-0.865
C[C@@H]1CCCCO[C@@H](CN(C)C(=O)Nc2ccccc2)[C@H](C)CN([C@H](C)CO)C(=O)c2cc(NC(=O)Nc3ccccc3)ccc2O1	-0.543
O=C(Nc1cccc(F)c1)N1C[C@@H]2[C@H](c3ccccc31)[C@H](CO)N2C(=O)Cc1ccccn1	0.286
SMILES	IDE exosite FP
O=C(C1CCOCC1)N1CC(=O)N2[C@H](C1)[C@H](c1ccc(C#Cc3cccc(F)c3)cc1)[C@@H]2CO	-8.44*
Cc1ccccc1-c1ccc(C2[C@@H]3CN(Cc4cccnc4)C[C@H]2N3)cc1 (some centres not stated)	-13.9*
COc1ccccc1CNC(=O)C[C@@H]1C=C[C@H](NC(=O)CC2CC2)[C@@H](CO)O1	-0.0821
Cc1ccc(S(=O)(=O)N2C[C@H](O)COC[C@H]3O[C@H](CC(=O)NCc4ccc5c(c4)OCO5)CC[C@@H]32)cc1	0.185
O=C(Nc1ccccc1F)N1CCCCN2[C@H](C1)[C@@H](c1ccc(C#Cc3cccnc3)cc1)[C@@H]2CO	-5.14*
COc1cccc(-c2ccc([C@H]3[C@H](CO)N4C(=O)CN(C(=O)C5CC5)C[C@@H]34)cc2)c1	-7.5*
COCC(=O)N1CCC2(CC1)CN(C(=O)c1ccccn1)[C@@H](CO)c1c2c2ccc(OC)cc2n1C	-1.22
CN1C(=O)c2cc(NC(=O)C3CCOCC3)ccc2OC[C@@H]2O[C@H](CC(=O)NCCc3ccncc3)CC[C@@H]21	-1.15
